Tests used:
[1] = system: Botulinum neurotoxin type F light chain protease (Clostridium botulinum); assay: Clostridium botulinum type F light chain protease inhibitors, microsphere substrate cleavage, validation (AID 588459); details: multiplex microsphere protease substrate cleavage assay, flow cytometry; at 10 µM; active compounds read high
[2] = target: Botulinum neurotoxin type A (Clostridium botulinum) (UniProt P0DPI0); assay: BoNT/A light chain protease inhibitors, biochemical, multiplex microsphere flow cytometry, validation set (AID 588460); details: at 10 µM, active compounds read high
[3] = target: Lethal factor (Bacillus anthracis) (UniProt P15917); assay: Bacillus anthracis lethal factor inhibition, microsphere flow cytometry protease assay, validation at 10 µM (AID 588461); details: multiplex microsphere protease cleavage assay, active compounds read high

Measured: inhibition

CC(C)c1ccc(NC(=O)CNS(=O)(=O)c2ccc(F)cc2)cc1
inactive: [1] 1.6% | [2] -0.9% | [3] 2.8%

NC(N)=N/N=C/c1c(Cl)cccc1Cl
inactive: [1] -0.2% | [2] 0.6% | [3] 0.5%

CNc1nc(N(C)C)nc(N(C)C)n1
inactive: [1] 1.3% | [2] 0.7% | [3] -1.7%

CCN(CC)C(=O)N1CCN(C)CC1
inactive: [1] -3.4% | [2] -0.7% | [3] 4.2%

CCN(CC)CCNC(=O)c1cc(S(C)(=O)=O)ccc1OC
inactive: [1] 2.7% | [2] 1.8% | [3] 4.7%

CO/N=C(\C(=O)N[C@@H]1C(=O)N2C(C(=O)O)=C(COC(C)=O)CS[C@H]12)c1csc(N)n1 (stereo in doubt)
inactive: [1] 2.7% | [2] -1.1% | [3] -5.4%

Cc1csc(-c2coc3cc(O)cc(C)c3c2=O)n1
inactive: [1] 0.3% | [2] 1.7% | [3] 0.3%

Cc1ccc(NCCC(=O)c2ccccc2)cc1Cl
inactive: [1] 4.1% | [2] 0.4% | [3] -2.5%

C=CCOc1ccc(C(=O)CC)cc1OC
inactive: [1] 0.6% | [2] -0.5% | [3] -1.9%

CCOC(=O)Cc1c(C)nc(N)[nH]c1=O
inactive: [1] 2.8% | [2] 0.8% | [3] -3.1%

c1ccc2c(c1)CCOC2CNCCCN1CCCCC1 (centres undefined)
inactive: [1] 0.6% | [2] 1.3% | [3] -8.4%

CC(CCc1ccccc1)NC(=O)/C=C/c1ccccc1 (centres undefined)
inactive: [1] 4.2% | [2] 0.4% | [3] 1.8%

Cc1occc(=O)c1O
inactive: [1] 2.1% | [2] 0.8% | [3] -1.7%

C=CCc1ccccc1OCC(O)CNC(C)C (centres undefined)
inactive: [1] -1% | [2] 0.4% | [3] -6.5%

CSc1cccc(NC(=O)/C=C/c2ccccc2)c1
inactive: [1] -0.9% | [2] -2.3% | [3] -8.2%

O=C(NC1CCCCC1)c1cc2nc(-c3ccco3)cc(C(F)(F)F)n2n1
inactive: [1] 2.6% | [2] 1.2% | [3] 0.5%

OC(C#CCN1CCCC1)(c1ccccc1)c1cccnc1 (centres undefined)
inactive: [1] -1% | [2] -1% | [3] -1.1%

COc1ccc(/C=C\c2cc(OC)c(OC)cc2CC[N+](C)(C)C)cc1OC
inactive: [1] 2% | [2] -1.4% | [3] 3.5%

Cc1cc(C)nc(NS(=O)(=O)c2ccc(N)cc2)n1
inactive: [1] 1.3% | [2] 2.1% | [3] 3.4%

COc1cc(C(=O)Nc2cccc(-c3nnc(-c4ccco4)o3)c2)ccc1OC(C)=O
inactive: [1] 3.1% | [2] 2.1% | [3] 0.6%

CCc1c(C(C)=O)oc2ccc3c(C)cc(=O)oc3c12
inactive: [1] -1.2% | [2] -2.4% | [3] -2.4%

C[C@@H]1C[C@H]2[C@@H]3CCC4=CC(=O)C=C[C@]4(C)[C@@]3(F)[C@@H](O)C[C@]2(C)[C@@]1(O)C(=O)COP(=O)(O)O
inactive: [1] 2.6% | [2] 0.2% | [3] 0.9%

CCOC(=O)C(=Cc1ccccc1OC)C(=O)OCC
inactive: [1] -0.7% | [2] -2.6% | [3] -6.9%

Cc1ccnc2c1NC(=O)c1cccnc1N2C1CC1
inactive: [1] 0.7% | [2] -0.1% | [3] -4.5%

CC(C)=CCC/C(C)=C/CC/C(C)=N/O
inactive: [1] -1.6% | [2] -0.4% | [3] 4.1%

COc1ccc(CCN(C)Cc2nc(Cc3ccc(OC)c(OC)c3)no2)cc1OC
inactive: [1] 1% | [2] -1% | [3] 6.9%

CC1(C)CC(=O)C(C2(O)C(=O)Nc3ccccc32)CO1 (centres undefined)
inactive: [1] -0.1% | [2] -1.6% | [3] -6%

Cc1ccc(S(=O)(=O)NC(C(=O)Oc2cc3oc(=O)cc(C)c3cc2Cl)C(C)C)cc1 (centres undefined)
inactive: [1] 0.5% | [2] 0.5% | [3] -3.2%

Nc1cccc(C(=O)O)c1
inactive: [1] -0.6% | [2] -0.3% | [3] 3.3%

CCOC(=O)N1c2ccccc2C=CC1OCC (centres undefined)
inactive: [1] -1.1% | [2] -0.5% | [3] 3.6%

CN1CCN(CCCN2c3ccccc3Sc3ccc(C(F)(F)F)cc32)CC1
inactive: [1] 0.3% | [2] -0.5% | [3] -3.1%

O=C(CN1C(=O)c2ccccc2S1(=O)=O)Nc1ccccc1
inactive: [1] 2.3% | [2] 0.2% | [3] -4.6%

COc1ccc(CC(=O)c2c(O)cc(O)cc2O)cc1OC
inactive: [1] 0% | [2] 1.7% | [3] -2.8%

CC(=O)Nc1ccc(S(=O)(=O)c2ccc(N)cc2)cc1
inactive: [1] -3.7% | [2] -0.4% | [3] -3.2%

O=C(c1cc2cc(Br)ccc2o1)N1CCCCC1
inactive: [1] 5.3% | [2] -0.6% | [3] 8.5%

Cc1oc2ccc(OC(=O)c3cccs3)cc2c1C(=O)OC(C)C
inactive: [1] -0.1% | [2] -1.1% | [3] 3.1%

COc1ccccc1OCC(O)COC(N)=O (centres undefined)
inactive: [1] -3.8% | [2] -1.3% | [3] -6.8%

CCNC(=O)c1c(N)sc2c1CCCCC2
inactive: [1] 0.9% | [2] -0.9% | [3] -5.1%

CC(=O)Nc1ccc2[nH]c(C)c(CC=C(Cl)Cl)c(=O)c2c1
inactive: [1] -0.7% | [2] -1.7% | [3] -4.2%

Cn1c([N+](=O)[O-])cnc1COC(N)=O
inactive: [1] 1.4% | [2] -0.6% | [3] -1.2%

CCOC(=O)C1=C(N)Oc2c(c(=O)[nH]c3ccccc23)C1c1ccccc1 (centres undefined)
inactive: [1] 0.4% | [2] 1.1% | [3] -1.6%

COc1cc(/C=C(\C#N)C(=O)N2CCc3ccccc32)ccc1O
inactive: [1] 0.6% | [2] 1.6% | [3] 0.9%

O=C(COc1cc(O)c2c(=O)c3ccccc3oc2c1)OCc1ccccc1
inactive: [1] 1.4% | [2] 0.2% | [3] 1.6%

C/C(=N/N1CCN(Cc2cccc3ccccc23)CC1)c1cccnc1
inactive: [1] 6.2% | [2] -0.9% | [3] -4%

CCOC(=O)[C@H]1O[C@@H]1C(=O)N[C@@H](CC(C)C)C(=O)NCCC(C)C
inactive: [1] 1.7% | [2] -1.4% | [3] -2.8%

NC(N)=N/N=C/c1ccc(OS(=O)(=O)c2ccccc2)cc1
inactive: [1] -5.1% | [2] -1.5% | [3] -1.4%

COC(=O)CN1C(=S)N(c2ccc(F)cc2)C(=O)C1CC(=O)Nc1ccccc1 (centres undefined)
inactive: [1] -5.7% | [2] -2% | [3] -5.6%

COc1ccc(NC(=O)C2OC3OC(C)(C)OC3C3OC(C)(C)OC23)cc1 (centres undefined)
inactive: [1] -1.2% | [2] 1.3% | [3] -5.4%

CC(=O)OCC#CCSc1nc2ccccc2n1C
inactive: [1] 0.7% | [2] -0.6% | [3] -1.5%

CS(=O)(=O)Nc1cccc(C(=O)CC2(O)C(=O)Nc3ccc(Br)cc32)c1 (centres undefined)
inactive: [1] 3.1% | [2] 1.3% | [3] 6.6%

CC(=O)OCC(=O)[C@@]1(OC(C)=O)[C@@H](C)C[C@H]2[C@@H]3C[C@H](F)C4=CC(=O)C=C[C@]4(C)[C@@]3(F)[C@@H](O)C[C@@]21C
inactive: [1] 1.6% | [2] 0.4% | [3] -0.9%

COc1cc2c(cc1OC)C(=S)NC(C)(C)C2
inactive: [1] 2.8% | [2] -0.8% | [3] 2.9%

COc1ccc(C(C)=O)c2c1OCCO2
inactive: [1] 2.3% | [2] -2.8% | [3] 0.8%

CS(=O)(=O)NCc1ccc(C(=O)NCc2ccccc2)cc1
inactive: [1] 2.9% | [2] 0.5% | [3] -4.2%

COc1ccc(C2OC[C@H]3O[C@H](O)[C@H](NC(C)=O)[C@@H](O)[C@@H]3O2)cc1 (some centres undefined)
inactive: [1] -3.6% | [2] -1.7% | [3] -9.6%

CC(=O)[C@@H]1[C@@H](C(=O)c2ccc(C)cc2)[C@]2(C(=O)Nc3ccccc32)[C@H]2C=Cc3cc(F)ccc3N12
inactive: [1] 2.2% | [2] 1.6% | [3] -6.9%

COc1ccc(CNC(=O)C2CCCN2C)cc1OC (centres undefined)
inactive: [1] 0.4% | [2] -2.5% | [3] 6.2%

O=C(O)C1[C@H]2C(=O)N(C3CCCC3)C[C@]23C=C[C@H]1O3 (some centres undefined)
inactive: [1] 6.7% | [2] 1.3% | [3] 5.6%

— PubChem BioAssay
